The list is not random: actives were taken first. Their share in the collection is about 4.9%.
tim10-1 inh – tim10-1 yeast growth inhibition; S. cerevisiae tim10-1 ts strain growth, BacTiter-Glo, 24 h; inhibition, % at 20 µM; 330,000 tested, 2.2% active; AID 463190;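 active = inhibition of at least 40%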;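 also: mutant grown at 25 °C; 0% = DMSO wells with yeast and 100% = wells holding no yeast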
NLRP3 yeast inh – NALP3 inhibition in yeast. 330,000 tested, 0.39% active. inhibition, % at 10 µM. Yeast reconstituted NLRP3/ASC/caspase-1, beta-gal luminescence, 24 h;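 active = inhibition of 50% or more; inactive = inhibition below 50%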;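 also: plate controls were induced DMSO wells for no effect and uninduced yeast grown without galactose for full effect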
SKKanGAS inh – SKKanGAS growth inhibition | inhibition, % at 7.5 µM | S. pyogenes SKKanGAS, kanamycin growth, BacTiter-Glo, 6 h | 300,000 tested, 1.3% active;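 active = mean replicate score, as percent of positive control median, at least 50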;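 also: strain carries kanamycin resistance gene driven by streptokinase promoter and grows in 40 µg/ml kanamycin; loss of luminescence reflects streptokinase promoter inhibition or plain growth inhibition; 0% = median of DMSO wells and 100% = positive control at its reference dose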
NALP1 yeast inh – blocks the NALP1 inflammasome reconstituted in yeast | inhibition, % at 10 µM | S. cerevisiae NALP1/ASC/caspase-1 growth, X-gal OD620, 72 h | 280,000 tested, 0.61% active; in the data active = inhibition mostly above about 24%, no sharp cut-off; inactive = mostly below about 32%
TIM10 inh – growth inhibitors of TIM10 yeast strain; S. cerevisiae TIM10 strain growth, BacTiter-Glo luminescence, 24 h; inhibition, % at 10 µM; 330,000 tested, 1.4% active;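 active = inhibition of 40% or more at the single tested concentration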;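 also: wild-type TIM10 isogenic control strain grown at permissive 25 °C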
tim23-1 inh – growth inhibitors of tim23-1 mutant yeast | S. cerevisiae tim23-1 growth, BacTiter-Glo luminescence, 24 h | inhibition, % at 20 µM | 330,000 tested, 1.3% active | AID 463212;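 active = growth inhibition of the mutant yeast at or above 50%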;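 also: temperature-sensitive mutant grown at 25 °C; plate controls were DMSO-treated mutant yeast for no effect and medium wells lacking yeast for full effect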
* marks the source's active call; other numbers are inactive results.

What do the screens show for `CC(C)Nc1nc(NC(C)C)nc(N(C)N)n1`?
tim10-1 inh: 19; NLRP3 yeast inh: -6; SKKanGAS inh: 56*; NALP1 yeast inh: -10; TIM10 inh: 5; tim23-1 inh: 2

Results for CC1=C(C(=O)O)N2C(=O)C(NC(=O)c3ccn(C)n3)C2SC1 (stereo unspecified) ?
tim10-1 inh: -2; NLRP3 yeast inh: 14; SKKanGAS inh: -4; NALP1 yeast inh: 8; TIM10 inh: 1; tim23-1 inh: -5

What do the screens show for `CC(CNC(=O)COc1ccc2c(c1)OCO2)c1ccccc1` (stereo unspecified)?
tim10-1 inh: -7; NLRP3 yeast inh: 32; TIM10 inh: -8; tim23-1 inh: 27

What do the screens show for `COc1ccc([C@H]2CC(=O)C=C(c3ccc(C)c([N+](=O)[O-])c3)C2)cc1`?
tim10-1 inh: 18; NLRP3 yeast inh: 28; TIM10 inh: -6; tim23-1 inh: 35

Results for O=C(Nc1cccc(Cl)c1Cl)C1CCN(C(=O)c2cccs2)CC1 ?
tim10-1 inh: 5; NLRP3 yeast inh: 38; SKKanGAS inh: -3; NALP1 yeast inh: 21; TIM10 inh: -15; tim23-1 inh: 9

How did COc1ccc(Cl)cc1NC(=O)CSc1nnc(COc2ccccc2)n1N do in these assays?
tim10-1 inh: 18; NLRP3 yeast inh: -7; SKKanGAS inh: -4; NALP1 yeast inh: 30; TIM10 inh: -1; tim23-1 inh: -3

Results for COc1cc(/C=N\Nc2nc3ccccc3[nH]2)cc(OC)c1OC ?
tim10-1 inh: 13; NLRP3 yeast inh: 1; SKKanGAS inh: 94*; NALP1 yeast inh: 6; TIM10 inh: 0; tim23-1 inh: 7

Results for Cc1ccc(Cc2cnc(N3C(=N)SC(c4ccccc4)C3=O)s2)cc1 (stereo unspecified) ?
tim10-1 inh: 35; NLRP3 yeast inh: 3; SKKanGAS inh: 104*; NALP1 yeast inh: 6; TIM10 inh: 28; tim23-1 inh: 10

What do the screens show for `COc1ccc(N2CCN(C(=O)COC(=O)c3ccc(C)o3)CC2)cc1`?
tim10-1 inh: 14; NLRP3 yeast inh: 29; SKKanGAS inh: 2; TIM10 inh: -2; tim23-1 inh: 12

What do the screens show for `COc1ccc(CNc2ccc(S(N)(=O)=O)cc2)cc1`?
tim10-1 inh: 8; NLRP3 yeast inh: 17; SKKanGAS inh: -5; NALP1 yeast inh: 22; TIM10 inh: 1; tim23-1 inh: 5

What do the screens show for `O=S(=O)(c1cc(Cl)ccc1Cl)n1cccn1`?
tim10-1 inh: 20; NLRP3 yeast inh: -37; SKKanGAS inh: -2; NALP1 yeast inh: -7; TIM10 inh: 22; tim23-1 inh: 6

Results for Cc1ccc2nc(NC(=S)NC(=O)c3ccco3)sc2c1 ?
SKKanGAS inh: 28; NALP1 yeast inh: 19

How did Cc1cc(C(F)F)nn1CC(=O)NC1C(=O)N2C(C(=O)O)=C(CSc3nnnn3C)CSC12 (stereo unspecified) do in these assays?
tim10-1 inh: 5; NLRP3 yeast inh: 24; SKKanGAS inh: 119*; NALP1 yeast inh: 15; TIM10 inh: 7; tim23-1 inh: 1

How did COc1ccc(C(=O)NCCn2ccc3ccccc32)cc1 do in these assays?
tim10-1 inh: -11; NLRP3 yeast inh: 31; SKKanGAS inh: 6; NALP1 yeast inh: 10; TIM10 inh: 3; tim23-1 inh: 26

Results for Cc1ccc(NC(=O)CCN2C(=O)c3ccccc3C2=O)cc1 ?
tim10-1 inh: -6; NLRP3 yeast inh: 5; SKKanGAS inh: 2; TIM10 inh: -7; tim23-1 inh: 15

What do the screens show for `Cc1ccc(C(=O)OC2OC(=O)C(Cl)=C2N2CCOCC2)cc1` (stereo unspecified)?
tim10-1 inh: 35; NLRP3 yeast inh: 18; SKKanGAS inh: 75*; NALP1 yeast inh: 33; TIM10 inh: 13; tim23-1 inh: 26

What do the screens show for `Cc1cc(N2CCC(C)CC2)nc(-n2nc(C)cc2C)n1`?
tim10-1 inh: 38; NLRP3 yeast inh: 33; SKKanGAS inh: 95*; NALP1 yeast inh: 37; TIM10 inh: 19; tim23-1 inh: 38

Results for CCCCn1c(SCC(=O)c2ccccc2)nc2c1c(=O)[nH]c(=O)n2C ?
tim10-1 inh: -1; NLRP3 yeast inh: 1; SKKanGAS inh: 80*; NALP1 yeast inh: 3; TIM10 inh: -1; tim23-1 inh: 6

What do the screens show for `CCc1cccc(CC)c1NC(=O)CN1C2CCCC1CC(NC(=O)Nc1cccc(OC)c1)C2` (stereo unspecified)?
tim10-1 inh: -2; NLRP3 yeast inh: -5; SKKanGAS inh: 7; NALP1 yeast inh: 8; TIM10 inh: 6; tim23-1 inh: 9

Results for CC(=O)c1c(O)c2ccccc2n(C(C)C)c1=O ?
tim10-1 inh: 20; NLRP3 yeast inh: -7; SKKanGAS inh: 21; NALP1 yeast inh: 31*; TIM10 inh: -18; tim23-1 inh: 27

What do the screens show for `O=C(Nc1ccc2oc(-c3ccncc3)nc2c1)c1ccccc1F`?
tim10-1 inh: 16; NLRP3 yeast inh: 26; SKKanGAS inh: -9; NALP1 yeast inh: -1; TIM10 inh: 36; tim23-1 inh: -4

What do the screens show for `C/C(N)=C(/C#N)C(=O)COC(=O)c1cc(-c2cccc3ccccc23)nc2ccccc12`?
tim10-1 inh: 28; NLRP3 yeast inh: 17; SKKanGAS inh: 62*; NALP1 yeast inh: 4; TIM10 inh: 24; tim23-1 inh: 23

How did CCCn1c(=O)c(C(=O)Nc2ncccc2C)c(O)c2ccccc21 do in these assays?
tim10-1 inh: -13; NLRP3 yeast inh: 10; SKKanGAS inh: 55*; NALP1 yeast inh: 33*; TIM10 inh: 7; tim23-1 inh: 7

How did O=C(c1c[nH]c2ccccc12)C(Cl)c1ccccc1 (stereo unspecified) do in these assays?
tim10-1 inh: 31; NLRP3 yeast inh: 33; SKKanGAS inh: 4; NALP1 yeast inh: 45*; TIM10 inh: 35; tim23-1 inh: 38

How did O=C(NC(=S)N1CCN(c2nc(-c3ccccc3)cs2)CC1)c1cccnc1 do in these assays?
tim10-1 inh: 33; NLRP3 yeast inh: 12; SKKanGAS inh: 79*; NALP1 yeast inh: 26; TIM10 inh: 15; tim23-1 inh: 12

Results for CN(C)CCN(C(=O)c1ccc2c(c1)CCCC2)c1nc2c(F)cccc2s1 ?
tim10-1 inh: 19; NLRP3 yeast inh: 16; SKKanGAS inh: -2; NALP1 yeast inh: 42*; TIM10 inh: 24; tim23-1 inh: 22

What do the screens show for `CCCCC1(C)NC(=O)N(CC(=O)Nc2cc(S(=O)(=O)N3CCOCC3)ccc2Cl)C1=O` (stereo unspecified)?
tim10-1 inh: 13; NLRP3 yeast inh: 9; TIM10 inh: 11; tim23-1 inh: 18

What do the screens show for `CSc1ccc(C2N=C(c3ccccc3)NO2)cc1` (stereo unspecified)?
tim10-1 inh: -8; NLRP3 yeast inh: 21; SKKanGAS inh: -3; NALP1 yeast inh: 26; TIM10 inh: 26; tim23-1 inh: 21
